The target of the first assay is PUM1 PUF domain R1-RLM (Homo sapiens, UniProt Q14671 828-1176, S863R;R864L;Q867M). Briefly: yeast three-hybrid, YBZ-1, SC-Leu-His + 0.5 mM 3-AT, 4 days. To be noted: tags: N-Gal4 AD-HA kept; label: inside an RPR1-promoter hybrid RNA with tandem MS2 sites; ssRNA. The method in brief:
(§1)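 Repeat regions from input (SC-Leu) and selection (SC-Leu-His + 0.5 mM 3-AT) plates were PCR-amplified and Illumina-sequenced after four days of growth. The cells were strain YBZ-1 with a LexA–MS2 coat fusion and a HIS3 reporter, co-expressing Pumilio-1 PUF domain libraries and matching RNA elements from a centromeric plasmid. The interaction score is the log change in variant frequency from input to selection, taken in log2 with a pseudocount of 1 for absent variants.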
“GGCUAGAACUAGUGGAUCCCCCGGCGCCCGGCGGCUCGAGCCCGGGUAAGUGUAAAUCGUCUGCAUGCCGCCGGGCGCCAUGCCUGCAGGUCGACUCUAGAAAACAUG”: the binding signal was 3.34 log2 enrichment (interaction score).

For the sequence “GGCUAGAACUAGUGGAUCCCCCGGCGCCCGGCGGCUCGAGCCCGGGUAAGUGUAAAUGGUCUGCAUGCCGCCGGGCGCCAUGCCUGCAGGUCGACUCUAGAAAACAUG”, the binding signal was 1.69 log2 enrichment (interaction score).

As to “GGCUAGAACUAGUGGAUCCCCCGGCGCCCGGCGGCUCGAGCCCGGGUAAGUGUAAAUUGUCUGCAUGCCGCCGGGCGCCAUGCCUGCAGGUCGACUCUAGAAAACAUG”, the binding signal was 3.95 log2 enrichment (interaction score).

A further assay addresses PUM1 PUF domain R4-GCC (Homo sapiens, UniProt Q14671 828-1176, N971G;H972C;Q975C). Described as above. To be noted: tags: N-Gal4 AD-HA kept; label: inside an RPR1-promoter hybrid RNA with tandem MS2 sites; ssRNA. The method in brief:
as §1
Turning to “GGCUAGAACUAGUGGAUCCCCCGGCGCCCGGCGGCUCGAGCCCGGGUAAGUGUACAUAGUCUGCAUGCCGCCGGGCGCCAUGCCUGCAGGUCGACUCUAGAAAACAUG”, the binding signal was 1.75 log2 enrichment (interaction score).

For the sequence “GGCUAGAACUAGUGGAUCCCCCGGCGCCCGGCGGCUCGAGCCCGGGUAAGUGUAAAUAGUCUGCAUGCCGCCGGGCGCCAUGCCUGCAGGUCGACUCUAGAAAACAUG”, the binding signal was 1.5 log2 enrichment (interaction score).

For the sequence “GGCUAGAACUAGUGGAUCCCCCGGCGCCCGGCGGCUCGAGCCCGGGUAAGUGUAUAUAGUCUGCAUGCCGCCGGGCGCCAUGCCUGCAGGUCGACUCUAGAAAACAUG”, the binding signal was 3.64 log2 enrichment (interaction score).

The target of a further assay is PUM1 PUF domain R4-VPA (Homo sapiens, UniProt Q14671 828-1176, N971V;H972P;Q975A). Described as above. To be noted: tags: N-Gal4 AD-HA kept; label: inside an RPR1-promoter hybrid RNA with tandem MS2 sites; ssRNA. The method in brief:
as §1
For the sequence “GGCUAGAACUAGUGGAUCCCCCGGCGCCCGGCGGCUCGAGCCCGGGUAAGUGUACAUAGUCUGCAUGCCGCCGGGCGCCAUGCCUGCAGGUCGACUCUAGAAAACAUG”, the binding signal was 1.62 log2 enrichment (interaction score).

“GGCUAGAACUAGUGGAUCCCCCGGCGCCCGGCGGCUCGAGCCCGGGUAAGUGUAAAUAGUCUGCAUGCCGCCGGGCGCCAUGCCUGCAGGUCGACUCUAGAAAACAUG”: the binding signal was 1.54 log2 enrichment (interaction score).

As to “GGCUAGAACUAGUGGAUCCCCCGGCGCCCGGCGGCUCGAGCCCGGGUAAGUGUAUAUAGUCUGCAUGCCGCCGGGCGCCAUGCCUGCAGGUCGACUCUAGAAAACAUG”, the binding signal was 3.26 log2 enrichment (interaction score).

(Values after paper PMC8384837, “Expanding the binding specificity for RNA recognition by a PUF domain”.)
